Screening results (PubChem)
EWS-Fli block = inhibitors of EWS/Fli oncoprotein transcriptional activity; A673 NR0B1-luciferase reporter, viability-normalised; inhibition, % at 12.6 µM; 350,000 tested, 0.67% active; AID 651661;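 active = mean inhibition of at least 50% after viability correction, with every replicate also passing that limit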;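 note: firefly luciferase signal divided by Alamar Blue viability fluorescence both relative to DMSO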
Peg3 prom inh = Peg3 promoter activity inhibition; HeLa PEG-Prom luciferase reporter, luminescence, overnight; 360,000 tested, 1.7% active; inhibition, % at 20 µM;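 active = inhibition of at least 50% at 20 µM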
PAX8 reporter = PAX8 transcriptional activity inhibition; RMG-I TPO-luciferase reporter, SteadyGlo, 24 h; inhibition, % at 12.6 µM; 360,000 tested, 1.2% active; AID 652154;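 active = mean replicate inhibition at least 60% with every replicate also reaching 60%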;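 note: luciferase light reporting Pax8 driven TPO promoter activity; plate controls were median of neutral control wells for no effect and mitoxantrone controls for full effect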
ABHD5 PLIN5 PPI = blocks binding of human ABHD5 to perilipin-5; 360,000 tested, 0.78% active; inhibition, % at 4 µM; AID 602281; Q00G26+Q8WTS1; Split G. princeps luciferase complementation, luminescence, 4 h;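 active = inhibition above the mean inhibition across every tested compound plus 3 SD, cut at about 22% in these data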;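 note: 0% = DMSO only wells and the 100% control is not disclosed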
Shn3 3UTR inh = inhibitors of Schnurri-3 3'UTR reporter in osteoblasts. Clone20 osteoblast Shn3 3'UTR firefly luciferase, 24 h. inhibition, % at 12.5 µM. 360,000 tested, 0.52% active. AID 588674;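 active = mean inhibition of at least 75% with every replicate also reaching 75%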;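 note: 0% = median of neutral control wells and 100% = pilot-screen positive control compound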
TRPM1 prom inh = MITF TRPM1 promoter inhibition in SK-MEL-5 cells; inhibition, % at 12.5 µM; SK-MEL-5 TRPM1 promoter luciferase, 24 h; 330,000 tested, 0.83% active; AID 488899;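 active = mean inhibition across replicates of 60% or more, whatever share of single replicates reaches that level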
ABHD5-PLIN5 conf = ABHD5-PLIN5 interaction inhibition, confirmed | biochemical ABHD5-PLIN5 interaction, luminescence | shares compounds with ABHD5 PLIN5 PPI | inhibition, % at 4 µM | 2,200 tested, 67% active; in the data active = inhibition above about 23%;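 note: 0% = DMSO vehicle wells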
HNF4 split-luc = active in HNF4 split-luciferase counter-screen for ABHD5-PLIN5 inhibitors. shares compounds with ABHD5 PLIN5 PPI. HNF4 dimerization, luminescence, biochemical. inhibition, % at 4 µM. 2,200 tested, 77% active. AID 651674;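 active = mean inhibition across replicate wells exceeding the computed hit threshold, cut at about 13% in these data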;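 note: light from luciferase halves that rejoin when HNF4 fusion proteins dimerize; 0% = DMSO only wells and the 100% control is not given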
Target sequence (P41235 whole entry, looked up, the tested form may be a part): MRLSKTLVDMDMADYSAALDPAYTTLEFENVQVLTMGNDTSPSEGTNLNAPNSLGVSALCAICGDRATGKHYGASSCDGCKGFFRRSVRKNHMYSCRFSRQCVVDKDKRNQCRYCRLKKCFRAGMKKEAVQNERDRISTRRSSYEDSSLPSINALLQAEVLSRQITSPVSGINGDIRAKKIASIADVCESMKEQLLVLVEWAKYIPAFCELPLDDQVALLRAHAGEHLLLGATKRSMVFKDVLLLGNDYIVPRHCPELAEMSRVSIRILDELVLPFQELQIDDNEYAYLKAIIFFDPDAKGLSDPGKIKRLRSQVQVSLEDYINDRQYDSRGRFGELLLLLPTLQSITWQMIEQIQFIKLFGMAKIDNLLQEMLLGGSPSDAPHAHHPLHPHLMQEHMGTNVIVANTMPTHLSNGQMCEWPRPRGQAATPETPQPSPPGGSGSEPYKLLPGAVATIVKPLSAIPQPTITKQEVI
* hit, by the source's call; . = no result given. Shown are actives, neighbours in structure and some others; about 3% of the full set was active somewhere.

SMILES | EWS-Fli block | Peg3 prom inh | PAX8 reporter | ABHD5 PLIN5 PPI | Shn3 3UTR inh | TRPM1 prom inh | ABHD5-PLIN5 conf | HNF4 split-luc
O=C1N/C(=C/c2ccc(N3CCOCC3)o2)C(=O)N1c1ccccc1 | . | -8.4 | -4.9 | 80.3* | 91.6* | -18.7 | 62.8* | 99.1*
O=C(C1CCCC1)N1[C@@H](CO)[C@@H]2c3ccccc3N(S(=O)(=O)c3ccc(F)cc3)C[C@@H]21 | -3.9 | . | 6.7 | . | . | . | . | .
C=C1C(=O)C23C(O)C1CCC2C12COC3(O)C(O)C1C(C)(C)CCC2O (stereo not given) | 68.2* | 94.0* | . | 96.0* | 82.8 | . | 88.1* | 105.9*
CC1(C)c2ccccc2N2CC(=O)N[C@@]21/C=C/C=C/c1ccccc1 | 14.7 | 5.6 | 26.3 | 34.3* | -8.0 | 1.4 | 5.1 | 8.6
Cc1sc2nc3ccc(NCc4ccco4)nn3c(=O)c2c1C | . | -16.9 | . | 31.0* | -6.4 | -19.5 | 65.9* | 77.4*
Cc1cc(C(=O)CSc2nnnn2C)c(C)n1CCc1ccc(F)cc1 | . | 4.4 | . | -3.6 | -5.7 | 2.3 | . | .
CC(C)NC(=O)N[C@@H]1CC[C@@H](CC(=O)NC2Cc3ccccc3C2)O[C@H]1CO | -1.8 | . | 22.3 | . | . | . | . | .
N=c1n(Cc2ccccc2)c2ccccc2n1CC(O)c1ccco1 (stereo not given) | . | -0.2 | . | 23.4* | 29.5 | 18.0 | 8.0 | 14.8*
Cc1cc(/C=C2\SC(=Nc3ccccc3)NC2=O)c(C)n1-c1ccc(S(N)(=O)=O)cc1 | . | -4.7 | . | 28.5* | 24.0 | 17.7 | 6.8 | 7.0
N#C[C@H]1[C@H](c2ccccc2C2=CCCC2)[C@@H](CO)N1C(=O)C1CC1 | -1.1 | . | -4.1 | . | . | . | . | .
COC(=O)CN1C(=S)N(c2ccc(Cl)cc2)C(=O)C1CC(=O)Nc1ccccc1 (stereo not given) | 4.3 | 1.5 | 14.5 | 9.6 | -19.1 | 6.6 | . | .
Fc1cccc(Cc2c(-c3ccco3)nc3ccc(Cl)cn23)c1 | . | -23.0 | . | 74.9* | 2.0 | . | 20.6 | 52.5*
COc1cc(N=c2ssnc2Cl)cc(OC)c1OC | . | 11.2 | . | 61.0* | 26.8 | 17.9 | 67.8* | 103.2*
O=C1C(=Cc2ccco2)CCCC1=Cc1ccco1 | -93.5 | -283.6 | -79.2 | 38.8* | -52.2 | -56.8 | 53.5* | 63.5*
CN(C)CC1CC/C(=C\c2ccc(O)cc2)C1=O (stereo not given) | 43.8 | 97.8* | 49.2 | 91.9* | 89.9* | . | 93.4* | 106.6*
COc1ccc(S(=O)(=O)/N=C2/NC(=O)/C(=C\c3ccco3)S2)cc1 | . | 1.2 | 3.5 | 3.9 | 12.9 | 5.3 | . | .
O=c1[nH]c(/C=C/c2cccc([N+](=O)[O-])c2)c([N+](=O)[O-])c(=O)[nH]1 | 20.2 | 3.9 | -5.2 | 25.0* | 9.7 | 7.8 | 91.3* | 85.4*
COC(=O)C[C@H]1CC[C@H]2[C@@H](COc3ccc(NC(=O)c4ccc(C#N)cc4)cc3C(=O)N2C)O1 | -4.8 | . | 6.5 | . | . | . | . | .
COc1cc(C(=O)NCCOc2ccccc2)cc(OC)c1OC | -6.9 | -16.8 | -42.1 | -8.3 | -3.1 | -6.7 | . | .
COc1ccccc1-c1ccc2c(c1)O[C@@H](CN(C)C)[C@@H](C)CN([C@@H](C)CO)S2(=O)=O | 0.1 | . | . | . | . | . | . | .
NC1=NC(=O)/C(=C\c2cc([N+](=O)[O-])ccc2Cl)S1 | 3.7 | -18.1 | 16.2 | 25.4* | -5.3 | 7.4 | 24.1* | 18.6*
CO[C@@H]1CN(C)C(=O)c2cc(NC(=O)NC(C)C)ccc2OC[C@H](C)N(CCC(F)(F)F)C[C@H]1C | 3.1 | . | -10.3 | . | . | . | . | .
COc1ccc(NCc2n[nH]c(=O)c3ccccc23)cc1 | . | 4.9 | . | -5.6 | -5.0 | -3.1 | . | .
Cc1ccc(SC(CC(=O)c2ccc(C)cc2)C(=O)O)cc1 (stereo not given) | . | 6.6 | . | 69.0* | -7.7 | -3.3 | 29.1* | 73.1*
C[C@H]1CN([C@@H](C)CO)C(=O)c2cccc(NS(=O)(=O)c3cn(C)cn3)c2O[C@H]1CN(C)CC1CCCCC1 | 3.7 | . | -7.7 | . | . | . | . | .
O=C1C(=Cc2ccccn2)CCc2ccccc21 | -43.6 | -72.0 | 1.6 | 24.6* | -52.6 | . | 59.5* | 45.8*
O=C1/C(=C\c2ccc(Cl)cc2)CCC1CNc1ccc(Cl)cc1 (stereo not given) | 12.6 | 89.2* | 6.8 | 36.9* | 51.0 | 22.2 | 59.8* | 79.9*
